This is a sample that favours compounds with a hit; in the whole collection about 4% have one here.
Measles CPE: protection of cells from measles virus; Measles virus-infected cells, CPE protection, absorbance; protection (pct of control), % at 4 µM; hit rate 1.5% among 140,000; in the data active = protection mostly above about 24%, no sharp cut-off; inactive = mostly below about 26%
HSV replic up: increases HSV replication in cells; HSV replication augmentation in cells, fold increase; maximum fold increase; hit rate 0.005% among 220,000; AID 1956; in the data active = maximum fold increase above about 1.5; inconclusive = no clear call, values can overlap the other calls; tested in PC3 cells
KCC2 mod: modulates chloride dependent transport by human KCC2. Q9H2X9. KCC2 cells, thallium flux FluoZin-2 fluorescence. B-score of Tl+ flux slope (higher = more flux/activation; lower = inhibition) at 10 µM. hit rate 2.2% among 190,000;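 active = thallium flux slope and its plate-corrected score both differing from the plate sample mean at a set confidence after two filtering rounds, in either direction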;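 also: slope of fluorescence scaled to starting intensity during 10 to 20 s after thallium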
Target sequence (Q9H2X9 whole entry, looked up): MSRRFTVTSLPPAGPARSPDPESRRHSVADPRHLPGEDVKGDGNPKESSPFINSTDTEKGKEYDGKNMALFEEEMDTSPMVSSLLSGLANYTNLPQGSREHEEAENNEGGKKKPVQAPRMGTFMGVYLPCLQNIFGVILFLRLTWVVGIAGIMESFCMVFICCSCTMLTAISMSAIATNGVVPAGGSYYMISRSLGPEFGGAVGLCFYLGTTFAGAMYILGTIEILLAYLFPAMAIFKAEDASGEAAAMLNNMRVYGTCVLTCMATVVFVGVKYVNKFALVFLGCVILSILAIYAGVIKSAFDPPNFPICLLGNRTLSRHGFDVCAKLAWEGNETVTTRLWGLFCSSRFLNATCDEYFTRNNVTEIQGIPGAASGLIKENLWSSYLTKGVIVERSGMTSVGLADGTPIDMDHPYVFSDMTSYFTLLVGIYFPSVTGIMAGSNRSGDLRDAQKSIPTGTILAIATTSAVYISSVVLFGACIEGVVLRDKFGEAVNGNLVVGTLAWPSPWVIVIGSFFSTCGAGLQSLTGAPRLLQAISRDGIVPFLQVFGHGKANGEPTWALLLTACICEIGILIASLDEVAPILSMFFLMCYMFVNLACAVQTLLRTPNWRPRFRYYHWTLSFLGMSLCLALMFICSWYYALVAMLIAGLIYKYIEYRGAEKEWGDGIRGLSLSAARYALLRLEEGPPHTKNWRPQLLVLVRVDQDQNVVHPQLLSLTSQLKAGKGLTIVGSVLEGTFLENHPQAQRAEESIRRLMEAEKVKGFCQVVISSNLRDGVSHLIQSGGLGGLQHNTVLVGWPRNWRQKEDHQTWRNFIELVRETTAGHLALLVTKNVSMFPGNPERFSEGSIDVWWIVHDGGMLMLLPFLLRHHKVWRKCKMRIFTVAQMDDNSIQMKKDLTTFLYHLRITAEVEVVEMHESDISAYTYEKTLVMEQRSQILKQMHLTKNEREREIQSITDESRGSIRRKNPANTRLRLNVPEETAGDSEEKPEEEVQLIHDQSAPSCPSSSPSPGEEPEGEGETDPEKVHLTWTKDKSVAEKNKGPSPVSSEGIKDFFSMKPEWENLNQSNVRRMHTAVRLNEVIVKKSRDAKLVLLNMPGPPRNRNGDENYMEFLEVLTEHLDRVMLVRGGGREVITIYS
Arbovirus inh: antivirals against arbovirus infection | hit rate 0.37% among 200,000 | arbovirus infection cell-based antiviral screen | inhibition, % at 10 µM; in the data active = inhibition above about 30%
ROMK mod: human ROMK K+ channel modulation, primary screen; Tet-inducible ROMK, thallium flux fluorescence; actives lie on both sides; hit rate 2% among 130,000; P48048; B-score at 10 µM; AID 1918;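 active = signal ratio slope over the read window, or its plate-corrected B-score, at least 3 SD from the plate mean, either direction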;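 also: B-score of the F/F0 ratio slope over 7 to 12 s after thallium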
KCC2 sec1: confirmation of human KCC2 transport modulators; normalised thallium flux (F/F0 slope) at 10 µM; HEK293-KCC2, thallium flux, FluoZin2 fluorescence; stronger effect = higher value; AID 1713; shares compounds with KCC2 mod; hit rate 15% among 3,700;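 active = thallium flux slope above the same plate's solvent-only control mean plus 3 SD; inconclusive = the two replicate wells disagree; inactive = no significant difference from solvent-only control wells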
KCC2 bumet counter: bumetanide-insensitive thallium flux in KCC2 cells with ouabain, counter-screen | shares compounds with KCC2 mod | hit rate 49% among 3,700 | normalized thallium flux at 10 µM | HEK293-KCC2 + bumetanide/ouabain, thallium flux FluoZin2; stronger effect = higher value;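 active = thallium entry rate above the same plate's blocked-transporter control wells by more than 3 SD; inconclusive = the two repeat wells disagree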;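 also: raw slope of fluorescence over initial fluorescence between 10 and 20 s after thallium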
KCC2 secondary2: KCC2 (human) modulation, second secondary assay | hit rate 23% among 3,700 | HEK293-KCC2, thallium flux FluoZin2 fluorescence; actives lie on both sides; F/F0 rise rate, 10–20 s post-thallium | normalized thallium flux at 10 µM | shares compounds with KCC2 mod;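 active = thallium flux slope more than 3 SD above or below the plate's solvent-only control mean, mostly below; inconclusive = the two repeat wells disagreed; inactive = no significant shift from solvent-only controls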
HEK293 Tl flux: counter-screen for KCC2 modulators: effect in parental HEK293 cells; shares compounds with KCC2 mod; thallium flux FluoZin2, ouabain; baseline-ratio fluorescence slope, 10–20 s after thallium; thallium flux rate (normalised fluorescence) at 10 µM; hit rate 46% among 3,700;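 active = thallium flux rate significantly above the same plate's solvent-only control wells, beyond their mean plus 3 SD; inconclusive = the two replicate wells gave conflicting results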
KCC2 retest ouab: modulates human KCC2 on retest with ouabain. raw Tl+ flux slope (below DMSO = inhibition, above = activation) at 10 µM. shares compounds with KCC2 mod. hit rate 48% among 3,700. HEK293-KCC2, thallium flux FluoZin2 fluorescence; bidirectional: low = inhibitor, high = activator. AID 1717;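 active = thallium flux slope beyond 3 SD from same-plate DMSO control mean in most replicates, usually higher, sometimes lower; inconclusive = repeat tests gave conflicting results; inactive = no significant difference from controls in most replicates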;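 also: slope of initial-normalized fluorescence between seconds 10 and 20 after thallium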
HEK counter2: parental HEK flux effect, counter-screen 2. shares compounds with KCC2 mod. HEK293 parental, thallium flux FluoZin-2 fluorescence slope. thallium flux slope at 10 µM. hit rate 33% among 3,700. AID 1718;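 active = thallium flux slope above the same plate's solvent-control mean plus 3 SD in both duplicate wells; inconclusive = duplicate wells that disagreed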;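 also: run without ouabain in cells lacking the KCC2 cotransporter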
Hits are given with their value; . = inactive; ? = inconclusive; / = not tested or not shown.

SMILES | Measles CPE | HSV replic up | KCC2 mod | Arbovirus inh | ROMK mod | KCC2 sec1 | KCC2 bumet counter | KCC2 secondary2 | HEK293 Tl flux | KCC2 retest ouab | HEK counter2
Cc1ccc(/C(O)=C2/C(=O)C(=O)N(CCN3CCOCC3)C2c2ccccn2)cc1 (stereo unspecified) | . | . | 2.7 | . | / | . | ? | . | ? | . | .
O=C(O)/C=C\c1ccccc1Oc1cccc(Cl)c1 | / | . | . | . | . | / | / | / | / | / | /
O=C(CCl)N(c1ccccc1)C1CCCCC1 | / | . | . | . | . | / | / | / | / | / | /
Cc1ccc2c(C)nc(Nc3nc(CSc4nnc(C)s4)cc(=O)[nH]3)nc2c1 | . | . | . | . | / | . | . | . | . | . | ?
Cc1cc(NC(=O)CSc2nnc(N)s2)c([N+](=O)[O-])cc1C | / | . | . | . | . | / | / | / | / | / | /
Oc1ccccc1/C=N/Nc1nc2ccccc2o1 | / | . | 7.2 | / | . | . | 0.012 | . | 0.012 | ? | 0.016
O=C(O)c1ccc(N/N=C2/CCCc3ccccc32)cc1 | / | . | . | / | / | / | / | / | / | / | /
Cc1ccc(NC(=O)CSc2nccn2Cc2ccccc2)cc1C | . | . | -3.07 | . | / | ? | . | . | 0.00528 | 0.0198 | .
O=C(c1ccc(O)cc1)c1ccc(C(=O)c2ccc(O)cc2)cc1 | . | . | . | . | . | . | . | . | . | . | .
O=c1c(Cl)c(Cl)cnn1Cc1ccc(F)cc1 | / | . | . | . | . | / | / | / | / | / | /
CC(/C=C/c1ccco1)=N/NC(=O)c1ccccc1Cl | . | . | . | . | / | / | / | / | / | / | /
COc1ccc2oc(=O)c(-c3nnc(N)s3)cc2c1 | / | . | . | . | . | / | / | / | / | / | /
CCOc1ccc(-c2[nH]ncc2Oc2ccccc2OC)c(O)c1 | . | . | / | . | . | / | / | / | / | / | /
S=c1[nH]nc(Nc2ccccc2Cl)s1 | / | . | -5.33 | . | . | 0.00413 | 0.00938 | 0.0215 | 0.0118 | 0.0124 | 0.0144
O=C(NN1CCOCC1)c1cc(-c2ccccc2)nc2ccccc12 | . | . | . | . | . | / | / | / | / | / | /
O=S(=O)(NC1CCCC1)c1cccc(S(=O)(=O)N2CCC(n3nnc4ccccc43)CC2)c1 | . | . | / | . | . | . | . | ? | . | . | .
N#Cc1nc(COc2ccccc2F)oc1NCCc1ccccc1 | . | / | / | . | . | . | ? | 0.0248 | 0.00643 | 0.0141 | .
Nc1ccc(-c2nc3ccc(N)cc3s2)cc1 | / | . | . | / | / | / | / | / | / | / | /
S=C(NCCc1ccccc1)N/N=C/c1c(Cl)cccc1Cl | . | . | 7.9 | . | . | ? | 0.019 | ? | 0.015 | 0.032 | 0.017
CC(OC(=O)c1ccc2c(=O)n3c(nc2c1)CCCCC3)C(N)=O (stereo unspecified) | / | . | . | . | . | / | / | / | / | / | /
N#Cc1ccccc1NC(=O)CSc1nccn1CCc1ccccc1 | . | . | -3.95 | . | / | . | . | 0.0247 | . | 0.0144 | .
N#CCCN1CCCc2cc(N=Nc3ccc(C(F)(F)F)cc3)ccc21 | / | . | . | / | / | / | / | / | / | / | /
COc1c(C)cc(C(=O)C2CCCN(C(=O)c3ccc4cc[nH]c4c3)C2)cc1C (stereo unspecified) | / | . | / | . | . | / | / | / | / | / | /
COc1ccc(C)cc1N(C(=O)c1ccccc1)c1nc2ccccc2s1 | . | . | . | . | / | / | / | / | / | / | /
CC(=O)c1ccc(NC(=O)CSc2nccn2CCc2ccccc2)cc1 | . | . | / | . | . | / | / | / | / | / | /
SMILES | Measles CPE | HSV replic up | KCC2 mod | Arbovirus inh | ROMK mod | KCC2 sec1 | KCC2 bumet counter | KCC2 secondary2 | HEK293 Tl flux | KCC2 retest ouab | HEK counter2
CCOC(=O)Cc1nnc(NC(=O)CSc2ncc(-c3ccccc3)nn2)s1 | / | . | . | . | . | / | / | / | / | / | /
O=C(/C=C/c1cccs1)Nc1scc(-c2ccccc2)c1C(=O)O | / | . | -4.23 | 73.8 | . | . | ? | 0.0208 | . | 0.0135 | .
Cc1cccc2c1c1ccc3c(c1n2C)C(=O)C=CC3=O | / | . | . | / | / | / | / | / | / | / | /
NC(=O)c1ccsc1NC(=O)c1coc2ccccc2c1=O | / | . | . | . | . | / | / | / | / | / | /
CC(=O)Nc1ccc(Sc2ncnc3scc(-c4ccccc4)c23)cc1 | . | . | . | . | / | / | / | / | / | / | /
CCOC(=O)c1cccc(NC(=O)c2c(NCc3ccccc3)[nH]c(=O)[nH]c2=O)c1 | / | . | / | / | / | / | / | / | / | / | /
Cc1[nH]c2ccccc2c1Cc1n[nH]c(=S)n1C | . | . | -6.37 | . | / | . | . | 0.0237 | . | 0.0109 | .
N#C/C(=C(/O)C(Cl)c1ccccc1)c1nc2ccccc2s1 (stereo unspecified) | . | . | . | . | . | / | / | / | / | / | /
Cc1cc(C(C)(C)C)ccc1OCCN1CCCC1 | . | . | / | . | . | . | . | . | . | . | ?
CC(C)(C)C1CCc2onc(C(=O)Nc3cccnc3)c2C1 (stereo unspecified) | . | . | 6.46 | . | / | . | . | . | . | . | .
COc1ccc(/C=C(/Sc2nnc(-c3ccc(Cl)cc3)o2)C(=O)O)cc1 | / | . | . | . | . | / | / | / | / | / | /
Cc1ccc(CCNC(=O)c2ccc(CS(=O)(=O)Cc3ccccc3F)o2)cc1 | . | . | -6.8 | . | . | . | ? | ? | . | . | .
Cc1ccc(/C=C2/Sc3ccccc3N(CC(=O)NCCCOC(C)C)C2=O)cc1 | . | . | -3.3 | . | . | . | . | ? | . | 0.014 | .
C/C(N)=C(/C#N)C(=O)CSc1nc2ccccc2c(=O)n1Cc1ccc(F)cc1 | / | . | 95 | / | / | ? | 0.071 | 0.053 | 0.064 | 0.061 | 0.056
COc1ccccc1NC(=O)C(=O)/C=C(\O)c1ccccc1 | / | . | 72.6 | / | / | ? | 0.0876 | 0.0617 | 0.052 | 0.064 | 0.0415
O=S(=O)(Nc1nc2ccccc2nc1N1CCN(c2ccccn2)CC1)c1ccc(Cl)cc1 | . | . | -3.1 | . | . | . | . | 0.024 | . | ? | .
COc1ccc(CCNC(=O)CSc2ccc(-c3ccncc3)nn2)cc1 | / | . | . | . | . | / | / | / | / | / | /
CC1=NC(C)(C)Cc2cc(C)c(C)cc21 | / | . | . | . | . | / | / | / | / | / | /
CCOC(=O)C1C(=O)CC(C)(O)C(C(=O)OCC)C1c1ccc([N+](=O)[O-])cc1 (stereo unspecified) | / | . | . | / | . | / | / | / | / | / | /
O=c1cc(-c2c(F)c(F)c(F)c(F)c2F)oc2c(F)c(F)c(F)c(F)c12 | . | . | -2.7 | . | / | . | ? | . | . | . | .

Compound activity (PubChem)
